Laboratory results published in publication PMC5540273 (PLoS ONE, 2017).

Key:
Conditions in all cases: concentration: 1 μM, replicates: in singlicate; n = 1
[1] = test system: STK36
[2] = test system: STK39
[3] = test system: SYK
[4] = test system: SgK110
[5] = test system: T1, TAK1
T1 construct: gene MAP3K7

[6] = test system: TAOK1
[7] = test system: TAOK2
[8] = test system: TAOK3
[9] = test system: TBK1
[10] = test system: TEC
[11] = test system: TESK1
[12] = test system: TGFBR1
[13] = test system: TGFBR2
[14] = test system: TIE1
[15] = test system: T2, TIE2
T2 construct: gene TEK

[16] = test system: TLK1
[17] = test system: TLK2
[18] = test system: TNIK
[19] = test system: TNK1
[20] = test system: TNK2
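Also: KINOMEscan kinase panel screen.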

Compound	%Inh [1] [%]	%Inh [2] [%]	%Inh [3] [%]	%Inh [4] [%]	%Inh [5] [%]	%Inh [6] [%]	%Inh [7] [%]	%Inh [8] [%]	%Inh [9] [%]	%Inh [10] [%]	%Inh [11] [%]	%Inh [12] [%]	%Inh [13] [%]	%Inh [14] [%]	%Inh [15] [%]	%Inh [16] [%]	%Inh [17] [%]	%Inh [18] [%]	%Inh [19] [%]	%Inh [20] [%]
Cl.Cl.NCC(NC(=O)c1cc(-c2ccccc2)c(-c2ccnc3[nH]ccc23)s1)c1ccccc1 (stereo not shown) [GSK1321561]	29	8	5	0	35	4	0	0	24	11	16	0	0	13	0	54	0	86	0	7
COc1cc(Nc2nccc(-c3c(-c4cccc(NC(=O)c5c(F)cccc5F)c4)nn4ccccc34)n2)cc(OC)c1OC [GSK323521]	19	8	28	0	28	0	0	0	3	21	36	0	17	67	46	6	0	0	0	1
c1ccc(-c2n[nH]cc2Nc2ccnc3ccccc23)nc1 [GW694077]	0	8	16	0	91.6	66	21	10	0	0	11	5	56	0	0	0	0	42	0	1
COc1ccc(-c2coc3ccc(-c4nnc(SCc5ccc(OC)c(C(F)(F)F)c5)o4)cc23)cc1	29	0	0	4	0	0	0	0	11	18	0	6	25	0	0	17	0	3	9	8
Cl.c1ccc(-c2ccc3c(Nc4ccc5[nH]ccc5c4)ccnc3c2)nc1 [GW440138]	0	0	0	0	0	0	0	0	12	0	23	53	4	0	0	1	0	58	24	4
CN1CCN(CCCNc2nccc(-c3c(-c4ccc(F)cc4)nn4cc(C(F)(F)F)ccc34)n2)CC1 [GW621581]	97.6	3	10	0	0	4	0	8	0	0	10	72	44	16	9	2	0	24	0	0
CC(C)c1nc(-c2cccc(NS(=O)(=O)c3c(F)cccc3F)c2F)c(-c2ccnc(Nc3ccc(N4CCOCC4)nc3)n2)s1 [GSK2008607]	100	48	85	0	76	10	71	19	51	85	100	86	77	91.2	99.1	22	0	63	100	99.6
Nc1ncc(-c2cccnc2)c2scc(-c3ccc4c(c3)CCN4C(=O)Cc3ccccc3)c12 [GSK683281]	87	4	34	1	7	0	4	0	14	17	33	0	0	92.5	57	0	0	55	19	59
O=C(NC1CCN(c2ccnc(Nc3ccc(F)cc3)n2)C1)c1cc2ccccc2s1 (stereo not shown) [GSK1379716]	0	4	42	0	0	0	0	0	20	16	31	39	0	24	0	7	0	1	0	21
C[C@@H]1CC[C@@H](C(=O)Nc2ccccc2)CN1c1cc(-c2ccc3c(N)n[nH]c3c2)nc(N)n1 [GSK2286062]	0	0	30	0	0	0	0	10	17	0	29	0	0	0	22	0	4	0	0	0
CCCCc1nn2ncccc2c1-c1ccnc(Nc2ccc(N3CCN(C)CC3)cc2)n1 [GW684941]	91.4	33	0	10	4	37	47	42	11	0	39	80	91	93.6	80	0	0	25	86	62
Cc1cccc(Nc2nc(N[C@H]3CCNC3)ncc2C(N)=O)c1.Cl [GSK2197149]	10	9	81	0	90	39	0	5	18	0	23	0	0	0	0	20	0	78	47	6
CC(C)(C)c1ccc2nccc(Nc3cccc(O)c3)c2c1 [GW856795]	0	14	0	0	23	100	0	59	14	12	0	42	88	0	2	12	0	0	19	0
Cl.Cl.NCC(C(=O)Nc1cc(Br)c(-c2ccnc3[nH]ccc23)s1)c1ccccc1 (stereo not shown) [GSK1269851]	0	44	7	0	0	0	0	0	7	11	0	0	0	51	6	0	0	11	6	12
Cc1ccc(S(=O)(=O)Nc2ccc(Nc3nccc(Nc4cccc5[nH]ncc45)n3)cc2)cc1 [GSK581271]	0	1	31	0	0	0	0	0	9	9	13	20	91.2	9	0	0	0	0	0	27
c1ccc(Oc2ccc(Nc3ccnc4cc(-c5ccc(CNCCN6CCOCC6)o5)ccc34)cc2)nc1 [GW567145]	0	1	14	0	0	0	0	0	1	39	3	0	0	0	0	0	0	30	27	37
Cc1ccc(C(=O)Nc2ccc(Nc3ccnc4cc(-c5nccs5)ccc34)cc2O)cc1.Cl [GW494702]	35	0	5	15	0	0	0	0	0	0	15	40	0	16	5	0	0	36	46	96.9
COc1cccc(-c2ccc3c(NC(=O)C4CC4)n[nH]c3n2)c1 [SB-710903]	0	17	19	0	0	30	4	0	13	0	36	27	0	0	0	3	0	82	0	9
CN1CCN(Cc2cccc(-c3ccc4c(Nc5ccc(Oc6ccccc6)cc5)ccnc4c3)c2)CC1 [GW578342]	0	6	0	6	13	0	0	0	16	70	2	0	0	10	0	78	0	98.8	70	7
CN(C)Cc1ccc(-c2ccc3c(Nc4ccc(Oc5ccccn5)cc4)ccnc3c2)o1 [GW567148]	0	0	0	0	23	0	0	0	7	49	0	0	0	19	0	0	0	20	29	40
